In the library only some 17% were active in any assay of this set; here they are far more common.
HepG2 viability = qHTS for Inhibitors of TGF-b: Cytotox Counterscreen; HepG2 CAGA-GFP viability, ATP luminescence, 18 h; Potency, µM (series often up to 46.1 µM), without a hit: top-dose activity change, negative = cytotoxicity, actives largely listed as cytotoxic; 410,000 compounds, 0.76% hits; AID 588856, 2011
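CellTiter-Glo luminescence gave cytotoxicity after 18 hours at 37 degrees C. The cells were HepG2 CAGA-GFP in 1% FBS DMEM, stimulated with 500 pg/mL TGF-beta after compound addition. %Activity was normalised to no-cell wells (complete cell-killing) and DMSO (no toxicity), and curves were fitted and classified.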
TGFb SMAD3 inh = qHTS for Inhibitors of TGF-b; HepG2 CAGA-GFP TGF-b/SMAD3 reporter, GFP fluorescence, 18 h; TGF-beta stimulated, 500 pg/mL final; 410,000 compounds, 1.2% hits; Potency, µM (titrated, usually from 46.1 µM), without a hit: at the top dose activity, negative = inhibition, usual class: inhibitors; note: % is set by controls: 0 for no effect and ±100 for the full control effect; nearly all actives have a fitted effect of over 65% in size
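First, reporter cells (HEPG2 CAGA-GFP) rested 2 h at 37 degrees C. Next, compounds were pinned in and TGF-beta added to 500 pg/mL final. After 18 h, GFP was imaged per cell and summed per well.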
ATXN viability = Viability Counterscreen for Primary qHTS for Inhibitors of ATXN expression; AID 651635, 2014; 400,000 compounds, 0.49% hits; Potency, µM (highest dose often 56.7 µM), usual class: cytotoxic; S2 cells (HEK-293 line with an ATXN2-luciferase reporter) viability, CellTiter-Fluor protease fluorescence, 24 h; note: nearly all actives have a fitted effect of over 40% in size
ATXN2 expr inh = Primary qHTS for Inhibitors of ATXN expression | HEK-293 ATXN2-luciferase reporter, luminescence, 24 h | 360,000 compounds, 0.72% hits | Potency, µM (top dose mostly 57 µM), for inactives: at the highest dose activity change, negative = inhibition, hits mostly inhibitors | AID 1745845, 2022; note: % is set by controls: 0 for no effect and ±100 for the full control effect; nearly all actives have a fitted effect of over 55% in size
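ATXN2-luciferase reporter cells (luciferase flanked by upstream and downstream ATXN2 gene portions) were treated 24 h at 37 °C with compounds at up to 57 uM. SteadyGlo luminescence gave expression; GF-AFC fluorescence gave viability.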
DT40 TDP1 CPT = qHTS for Inhibitors of human tyrosyl-DNA phosphodiesterase 1 (TDP1): qHTS in cells in presence of CPT; 420,000 compounds, 12% hits; Potency, µM (series often up to 46.2 µM), for inactives: at the highest dose activity change, negative = growth inhibition, hits mostly inhibitors; chicken DT40 Tdp1-/-;hTDP1 cells + 20 nM CPT, ATP luminescence, 48 h; note: % is set by controls: 0 for no effect and ±100 for the full control effect; nearly all actives have a fitted effect of over 55% in size
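Chicken DT40 Tdp1-/- cells complemented with human TDP1, 400 cells/well, exposed to compounds plus 20 nM camptothecin for at least 48 h at 37 C; viability read as ATP content by CellTiter-Glo luminescence.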
DT40 TDP1 no CPT = qHTS for Inhibitors of human tyrosyl-DNA phosphodiesterase 1 (TDP1): qHTS in cells in absence of CPT. 420,000 compounds, 15% hits. Potency, µM (series often up to 46.2 µM), for the others: at the top dose activity change, negative = growth inhibition, actives largely listed as inhibitors. AID 686978, 2013. DT40 Tdp1-/- hTDP1 cells, no CPT, ATP luminescence, 48 h; note: % is set by controls: 0 for no effect and ±100 for the full control effect; nearly all actives have a fitted effect of over 55% in size
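Luminescent ATP content (CellTiter-Glo) served as the growth readout. Knockout chicken DT40 cells expressing human TDP1 were exposed to compounds without camptothecin for a minimum 48 hr at 37 °C.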
Numbers without * were called inactive; ! = repeats disagree. Calls come from the whole dose curve; as a rule, active = well fitted curve in the direction sought with a large enough effect; inconclusive = small, poorly fitted or top-dose-only effect, or another doubt; inactive = no such curve, though single readings can be large; an effect the other way counts as inactive or inconclusive. Potency is the fitted concentration of half-maximal effect.

What do the screens show for `O=C(NC1CCCC1)c1ccc(CSc2nc3ccncc3n2Cc2ccccc2F)cc1`?
HepG2 viability: -3%; TGFb SMAD3 inh: inconclusive; ATXN viability: inactive; ATXN2 expr inh: 5%; DT40 TDP1 CPT: inconclusive; DT40 TDP1 no CPT: inconclusive

What do the screens show for `Cc1ccc(CS(=O)(=O)CC(C)(O)c2ccc(Cl)cc2)cc1` (stereo not drawn)?
HepG2 viability: -8%; TGFb SMAD3 inh: 0%; ATXN viability: inactive; ATXN2 expr inh: -6%; DT40 TDP1 CPT: -19%; DT40 TDP1 no CPT: -4%

Results for Cc1ccc2nccc(/C=C/c3ccc(N(C)C)cc3)c2c1 ?
HepG2 viability: -24%; TGFb SMAD3 inh: 1%; DT40 TDP1 CPT: 11µM*; DT40 TDP1 no CPT: 14µM*

What do the screens show for `O=C(NCC(c1cccs1)S(=O)(=O)c1cccs1)c1ccc(F)c(F)c1` (stereo not drawn)?
HepG2 viability: 0%; TGFb SMAD3 inh: -27%; ATXN viability: inconclusive; ATXN2 expr inh: -12%; DT40 TDP1 CPT: inconclusive; DT40 TDP1 no CPT: inconclusive

Results for CC(C(C(=O)N1CCCCC1)N1CCCCC1)N1CCCCC1 (stereo not drawn) ?
HepG2 viability: 11%; TGFb SMAD3 inh: 16%; ATXN viability: inactive; ATXN2 expr inh: 5%; DT40 TDP1 CPT: 0%; DT40 TDP1 no CPT: -6%

What do the screens show for `Cc1ccccc1-c1cccc([C@@H]2C[C@H]3[C@H](CON3C)CN2Cc2ccccc2)c1`?
HepG2 viability: -42%; TGFb SMAD3 inh: 14µM*; ATXN viability: inactive; ATXN2 expr inh: 0%; DT40 TDP1 CPT: 23µM*; DT40 TDP1 no CPT: 16µM*

What do the screens show for `O=[N+]([O-])c1ccc(Nc2nc(NCCO)nc(N3CCCC3)n2)cc1`?
HepG2 viability: -14%; TGFb SMAD3 inh: -2%; ATXN viability: inconclusive; ATXN2 expr inh: -19%; DT40 TDP1 CPT: inconclusive; DT40 TDP1 no CPT: 21µM*

Results for O=C(CCl)NCc1cc(-c2ccc(Cl)cc2)no1 ?
HepG2 viability: -36%; TGFb SMAD3 inh: inconclusive; ATXN viability: inconclusive; ATXN2 expr inh: inconclusive; DT40 TDP1 CPT: 10µM*; DT40 TDP1 no CPT: 18µM*

Results for CC(=O)Nc1nc2cc3c(cc2s1)OCO3 ?
HepG2 viability: -11%; TGFb SMAD3 inh: 5%; ATXN viability: inactive; ATXN2 expr inh: 8%; DT40 TDP1 CPT: 23µM*; DT40 TDP1 no CPT: 15µM*

What do the screens show for `Nc1nnc(N)c2ccccc12`?
HepG2 viability: 6%; TGFb SMAD3 inh: 9%; ATXN viability: inactive; ATXN2 expr inh: 28%; DT40 TDP1 CPT: -7%; DT40 TDP1 no CPT: 8%

What do the screens show for `CCC(C)(C)c1ccc(OCCCC[n+]2ccccc2)c(C(C)(C)CC)c1`?
HepG2 viability: -104%; TGFb SMAD3 inh: inconclusive; ATXN viability: inactive; ATXN2 expr inh: inconclusive; DT40 TDP1 CPT: 0.58µM*; DT40 TDP1 no CPT: 0.012µM*

Results for Cc1ccc2nc(SCC(=O)Nc3cc(C)on3)nc(=O)n2c1 ?
HepG2 viability: -9%; TGFb SMAD3 inh: -2%; ATXN viability: inactive; ATXN2 expr inh: 23%; DT40 TDP1 CPT: 3%; DT40 TDP1 no CPT: 1%

How did O=C(NC1(Cc2ccccc2)CCN(CCCc2ccccc2)C1=O)c1ccccc1 (stereo not drawn) do in these assays?
HepG2 viability: 0%; TGFb SMAD3 inh: inconclusive; ATXN viability: inconclusive; ATXN2 expr inh: inconclusive; DT40 TDP1 CPT: 0.65µM*; DT40 TDP1 no CPT: 1.2µM*

What do the screens show for `CCOc1[nH]c(/N=C/c2ccc(OC)cc2)c(C#N)c1C#N`?
HepG2 viability: -34%; TGFb SMAD3 inh: 3%; DT40 TDP1 CPT: -29%; DT40 TDP1 no CPT: -11%

Results for Cc1ccc(Cn2c(C(=O)O)c(CNC3CCCCCC3)c3ccc(C)cc32)cc1 ?
HepG2 viability: -5%; TGFb SMAD3 inh: inconclusive; ATXN viability: inactive; ATXN2 expr inh: -2%; DT40 TDP1 CPT: 4%; DT40 TDP1 no CPT: -18%

How did CC(=O)c1c(C)[nH]c(C(=O)OCc2nnc(-c3ccc([N+](=O)[O-])cc3)o2)c1C do in these assays?
HepG2 viability: -21%; TGFb SMAD3 inh: -11%; ATXN viability: inconclusive; ATXN2 expr inh: -28%; DT40 TDP1 CPT: 23µM*; DT40 TDP1 no CPT: 15µM*

How did Cc1ccc(N2C(=O)CC2(C#N)c2ccc(OCc3ccccc3)cc2)cc1 (stereo not drawn) do in these assays?
HepG2 viability: -21%; TGFb SMAD3 inh: -16%; ATXN viability: inactive; ATXN2 expr inh: 6%; DT40 TDP1 CPT: inconclusive; DT40 TDP1 no CPT: inconclusive

How did CN(C(=O)c1cccc(NC(=O)Cc2ccc(NC(=O)C3CCN(C(=O)C4CC4)CC3)cc2)c1)C1CC1 do in these assays?
HepG2 viability: 1%; TGFb SMAD3 inh: 14%; ATXN viability: inactive; ATXN2 expr inh: 3%; DT40 TDP1 CPT: 3%; DT40 TDP1 no CPT: 4%

Results for CCOC(=O)C1CCCN(C(=S)Nc2cccc(Cl)c2C)C1 (stereo not drawn) ?
HepG2 viability: -2%; TGFb SMAD3 inh: -5%; ATXN viability: inactive; ATXN2 expr inh: -9%; DT40 TDP1 CPT: 6%; DT40 TDP1 no CPT: -16%

How did CCOC(=O)c1nc(Nc2ccc(C(=O)OCC(C)C)cc2)c2ccccc2n1 do in these assays?
HepG2 viability: -11%; TGFb SMAD3 inh: -26%; ATXN viability: inactive; ATXN2 expr inh: -11%; DT40 TDP1 CPT: 6.5µM*; DT40 TDP1 no CPT: 6.5µM*

What do the screens show for `Cc1ccnc(NC(c2cccc(O)c2)c2ccc3ccc(C)nc3c2O)c1` (stereo not drawn)?
HepG2 viability: -27%; TGFb SMAD3 inh: inconclusive; ATXN viability: inconclusive; ATXN2 expr inh: inconclusive; DT40 TDP1 CPT: inconclusive; DT40 TDP1 no CPT: inconclusive

Results for O=C(CN(C1CCCCC1)C1CCCCC1)N1CCc2ccccc2C1 ?
HepG2 viability: -22%; TGFb SMAD3 inh: inconclusive; ATXN viability: inactive; ATXN2 expr inh: -18%; DT40 TDP1 CPT: inconclusive; DT40 TDP1 no CPT: 16µM*

Results for COc1cc(NC(=O)CNC(=O)Cn2ccc3ccccc3c2=O)cc(OC)c1OC ?
HepG2 viability: 1%; TGFb SMAD3 inh: 7%; ATXN viability: inactive; ATXN2 expr inh: -12%; DT40 TDP1 CPT: -20%; DT40 TDP1 no CPT: inconclusive

Assay outcomes from PubChem BioAssay.
